High-throughput results deposited in PubChem BioAssay by several laboratories.
Rows were chosen to be rich in hits. Some 2.9% of all compounds tested hit in one or more screens of this group.
FXN GAA850 act – frataxin GAA850 promoter activation. HEK293 lucGAA850 FXN promoter luciferase reporter, 24 h; percent of 10 µM SAHA response. activation, % at 6 µM. actives 0.56% (n = 360,000). AID 540364;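 active = activation above the average of all compounds screened plus 3 SD, cutoff fixed separately per campaign, cut at about 7.5% in these data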;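 also: 0% = DMSO wells and 100% = 10 µM SAHA wells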
FAS-TE inh – FAS thioesterase (human) inhibition; actives 0.67% (n = 360,000); AID 602261; recombinant FAS-TE, OMFH fluorogenic substrate, fluorescence endpoint; inhibition, % at 15 µM;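 active = compounds whose normalised, plate-corrected inhibition of enzyme fluorescence in the single-dose primary screen is 50% or more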;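 also: 0% = DMSO with enzyme and 100% = substrate without enzyme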
KLK7 zymogen act – activators of human kallikrein-7 zymogen; P49862; actives 0.9% (n = 370,000); purified proKLK7, EDANS-DABCYL substrate fluorescence; 100% is mature enzyme control, 0% vehicle; activation, % at 7 µM; AID 652039;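 active = activation above the mean of all tested compounds plus 3 SD, computed per campaign excluding outliers beyond control limits, cut at about 13% in these data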
Target sequence (P49862 whole entry, looked up): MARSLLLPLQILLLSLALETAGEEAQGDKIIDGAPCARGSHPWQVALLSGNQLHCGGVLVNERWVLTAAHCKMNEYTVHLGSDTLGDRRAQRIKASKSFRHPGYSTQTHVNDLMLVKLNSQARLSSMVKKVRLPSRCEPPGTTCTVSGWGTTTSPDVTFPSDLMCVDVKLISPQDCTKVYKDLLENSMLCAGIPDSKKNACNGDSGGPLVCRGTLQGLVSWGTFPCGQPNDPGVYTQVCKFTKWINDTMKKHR
SMARCA2 activ – SMARCA2 function activation, primary screen; actives 1% (n = 370,000); activation, % at 9.1 µM; MG213 cells, MMTV-luciferase reporter, dexamethasone, overnight; AID 652017; in the data active = activation above about 7.8%;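 also: 0% = vehicle wells and 100% = reference activator wells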
SMARCA2 act conf – SMARCA2 activation, confirmation screen | actives 30% (n = 3,500) | shares compounds with SMARCA2 activ | AID 652260 | activation, % at 9.1 µM | MG213 cells, MMTV-luciferase with dexamethasone, luminescence, overnight; MG213 cells expressing E1A, Rb sequestered; DMSO wells 0%, reference activator 100%;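 active = activation above its plate's cutoff, the mean activation of tested wells plus 3 SD, cut at about 7.9% in these data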
GAL4-VP16 Luc – GAL4-VP16 reporter activation counter-screen | actives 41% (n = 3,500) | activation, % at 9.1 µM | HEK293 GAL4-VP16 pG5luc reporter, luciferase luminescence; scaled: DMSO wells 0%, SAHA wells 100% | shares compounds with SMARCA2 activ;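 active = activation above the solvent-only control well mean plus 3 SD, averaged across control plates, cut at about 5.2% in these data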
* hit, by the source's call; / = no result shown.

SMILES	FXN GAA850 act	FAS-TE inh	KLK7 zymogen act	SMARCA2 activ	SMARCA2 act conf	GAL4-VP16 Luc
COc1ccc(-n2sc3ccccc3c2=O)cc1	-1	-12	0	13*	15*	3
CC(C)(C)c1nnc(NC(=O)CS(=O)(=O)Cc2ccccc2)s1	2	-12	0	0	/	/
Nc1nc(Nc2ccccc2F)sc1C(=O)c1ccccc1	-2	8	-1	8.2*	13*	6.9*
O=c1cc(-c2ccccc2)oc2cc(O)cc(O)c12	4	-3	0	8.5*	3	7.5*
O=C(Cc1nnc(NC(=O)Nc2ccccc2)s1)NCc1ccccc1	4	-8	0	-1	/	/
CC(COc1ccc(C(C)C)cc1)NC(=O)c1ccc(Br)o1 (stereo unspecified)	2	26	-1	10*	6	0
O=C(Nc1ccc(F)cc1F)C1CCN(S(=O)(=O)c2cccnc2)CC1	1	-4	1	8.3*	0	0
CC(=O)Nc1ccc(C(=O)OCC(=O)N2CCCC2=O)cc1	0	-8	0	8.9*	0	1
O=C(O)c1cccc(N/N=C/c2cccs2)c1	4	-14	1	12*	5	14*
Cn1c(=O)c2c(nc(CCc3ccccc3)n2C)n(C)c1=O	0	-7	0	0	/	/
CN(C)c1ccc(N=Nc2ccccc2C(=O)OCC(=O)N2CCCC2)cc1	4	3	0	5	/	/
Nc1nn(-c2ccccc2)c(N)c1N=Nc1ccccc1	-2	3	0	15*	7	27*
Cc1ccc(C(=O)Nc2cccc(C(=O)N3CCOCC3)c2)cc1	3	-7	0	16*	8.3*	3
CCN(CC)CCC(=O)Nc1cccc2c1C(=O)c1ccccc1C2=O	2	-7	2	33*	95*	4
CCOC(=O)c1c(NC(=O)COC(=O)CCCOc2ccc(OC)cc2)sc(C(=O)N(C)C)c1C	3	7	0	8.3*	-1	0
Clc1ccc(-c2nnc(-c3ccccc3)o2)cn1	2	1	-1	8.6*	4	4
Cc1c(CCOC(=O)CC23CC4CC(CC(C4)C2)C3)sc[n+]1CC(=O)c1ccc(Br)cc1	4	17	1	-1	/	/
CN1CC(=O)N2[C@H]3c4ccccc4OC[C@@H]3[C@H](c3ccccc3)[C@]2(C)C1=O	0	-4	0	1	/	/
CC(C)(C)S(=O)N1C[C@H]2CC(=O)C=C2[C@@H]1CCO (stereo partly specified)	/	/	0	-4	/	/
COc1ccc(NC(=O)c2onc(C)c2Cl)cc1	5	-5	1	10*	3	7.0*
COCCCNc1nc2c(-c3ccc(Cl)cc3)nnn2c2ccccc12	3	-7	-1	-1	/	/
c1ccc(-c2cc(NCCN3CCCCC3)c3ccccc3n2)cc1	-2	-4	0	25*	78*	0
O=C(c1ccncc1)c1ccc(Br)cc1	-1	-8	0	-3	/	/
Cc1csc(=N)n1-c1ccc(Cl)cc1	4	3	0	5	/	/
Cn1c2ccccc2c(=O)c2cc(C#Cc3ccccn3)ccc21	5	9	-25	8.1*	21*	5.3*
SMILES	FXN GAA850 act	FAS-TE inh	KLK7 zymogen act	SMARCA2 activ	SMARCA2 act conf	GAL4-VP16 Luc
CC1(C)CC(=O)C=C(Nc2ccccc2NC(=O)c2cc(Cl)ccc2F)C1	/	/	0	9.2*	7	-1
CCCC1(C(=O)OC)NC(c2ccc(OC)cc2OC)C2C(=O)N(c3cccc(C(C)=O)c3)C(=O)C21 (stereo unspecified)	-2	0	0	-2	/	/
O=C(CC1C(=O)CCCC1=O)c1ccccc1	5	-9	0	8.6*	8.1*	2
O=C1C(C=NCCCN2CCCC2=O)=C(O)c2ccccc21	3	-6	0	8.5*	7	5.7*
CS(=O)(=O)n1nc(-c2ccc(Cl)cc2)nc1N	2	-2	0	8.5*	1	1
COc1ccc(Nc2nc3cc(-c4ccsc4)sc3c(=O)n2C)cc1OC	1	4	1	3	/	/
Cc1cc2c(cc1S(=O)(=O)N1CCN(c3cccc(C(F)(F)F)c3)CC1)OCC(=O)N2	4	6	0	-1	/	/
C[C@H](O)[C@@H]1C(=O)N2CCc3c([nH]c4c(-c5ccccc5)cccc34)[C@@H]2C[C@@H]1N(C)C(=O)NC1CCCCC1	/	/	-8	-3	/	/
